From PubChem
G9a block: qHTS Assay for Inhibitors of Histone Lysine Methyltransferase G9a; Histone-lysine N-methyltransferase EHMT2 (Homo sapiens), Q96KQ7; G9a H3K9 monomethylation, AlphaScreen, 2 h; Potency, µM (doses to about 102 µM), for the others: at the highest dose activity, negative = inhibition, usual class: inhibitors; 350,000 tested, 8.8% active; AID 504332, 2011; also: % is scaled to controls: 0 for no effect and ±100 for the full control effect; nearly all actives have a fitted effect of over 75% in size
Target sequence (Q96KQ7 913-1193 limits assumed): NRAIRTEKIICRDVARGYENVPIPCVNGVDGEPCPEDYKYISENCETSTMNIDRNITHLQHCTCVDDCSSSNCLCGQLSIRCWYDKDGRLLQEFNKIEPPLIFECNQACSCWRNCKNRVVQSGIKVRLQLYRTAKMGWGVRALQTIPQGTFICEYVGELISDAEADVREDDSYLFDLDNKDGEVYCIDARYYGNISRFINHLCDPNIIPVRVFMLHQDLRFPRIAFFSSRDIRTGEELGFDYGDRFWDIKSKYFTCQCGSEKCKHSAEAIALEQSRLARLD
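G9a (20 nM) preincubated 15 min RT with compounds, then 500 nM biotinylated H3K9 peptide and 20 uM SAM added; 2 h RT reaction. Monomethyl-H3K9 product detected by AlphaScreen with anti-H3K9me1 antibody, streptavidin donor and anti-rabbit IgG acceptor beads.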
BAZ2B inh: qHTS Assay for Inhibitors of BAZ2B | 360,000 tested, 4.4% active | Potency, µM (top dose mostly 114 µM), for the others: top-dose activity change, negative = inhibition, actives largely listed as inhibitors | AlphaScreen BAZ2B-H3K14Ac peptide displacement; also: % is scaled to controls: 0 for no effect and ±100 for the full control effect; nearly all actives have a fitted effect of over 60% in size
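AlphaScreen luminescence quantifies BAZ2B engagement of H3K14Ac peptide; the protein and biotinylated peptide are both at 50 nM final, buffer PBS pH 7.4 with 0.01% Tween-20, all steps at room temperature.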
Sfp PPTase inh: qHTS Assay for Inhibitors of Bacillus subtilis Sfp phosphopantetheinyl transferase (PPTase); 4'-phosphopantetheinyl transferase ffp (Bacillus subtilis), Q9F4F7; Biochemical Sfp PPTase activity, qHTS; Potency, µM, without a hit: largest response in the series, negative = inhibition, actives largely listed as inhibitors; 310,000 tested, 3.5% active; AID 1490, 2009;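 also: the enzyme is Sfp with the accession as filed and its product quenches rhodamine fluorescence; 0% = enzyme reaction without inhibitor and -100% = no enzyme wells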
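Buffer: 50 mM Hepes-Na pH 7.6, 10 mM MgCl2, 0.01% Nonidet P-40, 0.01% BSA. Enzyme 15 nM, pre-exposed to compound 15 min; substrates then added and fluorescence change tracked over 30 min.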
JMJD2A Tudor inh: qHTS Assay for Inhibitors of JMJD2A-Tudor Domain. Lysine-specific demethylase 4A (Homo sapiens), O75164. AlphaScreen JMJD2A-Tudor / H3K4me3 peptide binding. Potency, µM (titrated, usually from 114 µM), inactives show at the highest dose activity change, negative = inhibition, actives largely listed as inhibitors. 390,000 tested, 4.4% active. AID 504339, 2011; also: % is scaled to controls: 0 for no effect and ±100 for the full control effect; nearly all actives have a fitted effect of over 50% in size
HP1b binding inh: HTS for Inhibitors of HP1-beta Chromodomain Interactions with Methylated Histone Tails; Chromobox protein homolog 1 (Homo sapiens), P83916; AID 540317, 2011; AlphaScreen HP1-beta / biotin-H3K9me3 peptide binding; 390,000 tested, 0.56% active; Potency, µM (doses to about 114 µM), without a hit: at the top dose activity change, negative = inhibition, most hits filed as inhibitors; also: nearly all actives have a fitted effect of over 70% in size
Target sequence (P83916 whole entry, looked up): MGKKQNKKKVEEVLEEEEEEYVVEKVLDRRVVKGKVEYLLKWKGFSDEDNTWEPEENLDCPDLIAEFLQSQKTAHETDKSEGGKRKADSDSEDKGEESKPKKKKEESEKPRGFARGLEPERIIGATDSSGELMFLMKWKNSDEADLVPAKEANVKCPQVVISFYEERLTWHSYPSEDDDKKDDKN
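AlphaScreen: HP1-beta (50 nM) preformed 30 min with biotin-H3(1-18)K9me3 peptide (50 nM) in PBS pH 7.4, 0.01% Tween-20. Compound added for 30 min at RT, then streptavidin donor/nickel chelate acceptor beads (10 ug/mL) for 30 min.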
L3MBTL1 block: qHTS Assay for the Inhibitors of L3MBTL1; Lethal(3)malignant brain tumor-like protein 1 (Homo sapiens), Q9Y468; AlphaScreen L3MBTL1–H3K9me1 peptide binding; Potency, µM (top dose mostly 57.1 µM), for the others: top-dose activity, negative = inhibition, most hits filed as inhibitors; 230,000 tested, 0.66% active; AID 485360, 2010; also: % is scaled to controls: 0 for no effect and ±100 for the full control effect; nearly all actives have a fitted effect of over 60% in size
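L3MBTL1 50 nM + b-AHA-H3(1-15)K9me1 75 nM, 30 min RT; compound added, 30 min RT; streptavidin donor/Ni-chelate acceptor beads 10 ug/mL each final, 30 min RT dark; AlphaScreen read.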
Active calls of the source: *; ! = a repeat was not active; [ ] = dose if it differs, or a comment. Rows were chosen to be rich in hits. Some 12% of all compounds tested hit in one or more screens of this group. Calls follow the shape of the dose curve; as a rule, active = well fitted curve in the direction sought with a large enough effect; inconclusive = small, poorly fitted or top-dose-only effect, or another doubt; inactive = no such curve, though single readings can be large; an effect the other way counts as inactive or inconclusive. Potency is read from the fitted curve at half-maximal effect.

For CC(C)c1ccc(NC(=O)c2cc3c(=O)[nH]c4ccccc4c3n2C)cc1 the results were G9a block -13.1%[59 µM], JMJD2A Tudor inh -16.7% and HP1b binding inh 22.0%.
Screening Cc1cc(C)n2nc(SCc3ncc(-c4ccccc4)o3)nc2n1 returned G9a block -0.9%[2.33 µM], BAZ2B inh -4.2%, Sfp PPTase inh 5.4%, JMJD2A Tudor inh -27.4% and HP1b binding inh 24.4%.
For CN1c2cccc3cccc(c23)N(C)C1c1cccs1 the results were G9a block 15.8µM*, BAZ2B inh inconclusive, Sfp PPTase inh -12.4%, JMJD2A Tudor inh -25.0%, HP1b binding inh inconclusive and L3MBTL1 block -22.2%.
`Cc1cc2c(s1)c1cnn(CC(=O)N3CCOCC3)c(=O)c1n2C` gave JMJD2A Tudor inh -10.0%[57.1 µM] and HP1b binding inh 17.9%[57 µM].
`COc1ccc(C(=O)COC(=O)c2ccccc2O)c(OC)c1` gave G9a block -32.4%[59 µM], BAZ2B inh 50.1µM*, JMJD2A Tudor inh inconclusive, HP1b binding inh 28.1% and L3MBTL1 block 8.91µM*.
Screening CC(=O)c1cccc(S(=O)(=O)NCCCN2CCOCC2)c1 returned G9a block 1.41µM*, BAZ2B inh 12.2%, JMJD2A Tudor inh -12.2%, HP1b binding inh 8.8% and L3MBTL1 block -17.8%.
Screening COc1cc2c(cc1OC)-c1cc(Nc3ccc(F)cc3)nc(=O)n1CC2 returned G9a block 23.8%, BAZ2B inh 1.2%, Sfp PPTase inh -8.4%, JMJD2A Tudor inh -10.1% and HP1b binding inh 38.9%.
CCOc1ccccc1CNC(=O)c1cc2c(=O)n(Cc3ccccc3)ccc2nc1C was read as G9a block 3.4%[59 µM], BAZ2B inh -12.4%, JMJD2A Tudor inh -17.3% and HP1b binding inh 2.3%.
For Cc1ccc(N(CC(=O)NCCc2ccccc2)S(=O)(=O)N(C)C)cc1 the results were G9a block -26.9%[59 µM], BAZ2B inh -0.6%, JMJD2A Tudor inh -16.6% and HP1b binding inh 20.2%.
For CCc1ccc[n+](-c2[nH]c(=O)sc2/C=N/N=C(\N)[O-])c1 the results were G9a block 17.0%, BAZ2B inh -26.7%, Sfp PPTase inh inconclusive, JMJD2A Tudor inh 6.1% and HP1b binding inh 21.7%.
For COc1cccc(CNc2ccc(F)c([N+](=O)[O-])c2)c1O the results were G9a block 50.1µM*, BAZ2B inh -34.9%, Sfp PPTase inh 12.2%, JMJD2A Tudor inh inconclusive, HP1b binding inh -16.5% and L3MBTL1 block -12.6%.
Screening Cc1[nH]c2ccc(F)cc2c1CCN1C(=O)OC(C)(C)C1(C)O (stereo not given) returned G9a block -0.2%[12.7 µM], BAZ2B inh -26.3%, Sfp PPTase inh 5.9%, JMJD2A Tudor inh -1.0% and HP1b binding inh -0.4%.
For CCc1cccc(CC)c1NC(=O)c1c(C)oc2ccc(O)c(CN3CCN(C)CC3)c12 the results were G9a block 3.8%[59 µM], BAZ2B inh -3.4%, JMJD2A Tudor inh -21.2% and HP1b binding inh 4.7%.
For O=C(CSc1nccc(=O)[nH]1)N1N=C2/C(=C/c3ccco3)CCCC2C1c1ccco1 (stereo not given) the results were G9a block inconclusive, Sfp PPTase inh 10µM*, JMJD2A Tudor inh 44.7µM*, HP1b binding inh inconclusive and L3MBTL1 block -85.5%.
Screening O=C(Nc1ccc(Nc2ccncc2)cc1)c1ccc(Nc2ccnc3ccc([N+](=O)[O-])cc23)cc1[N+](=O)[O-] returned G9a block 50.1µM*, BAZ2B inh -17.8%, Sfp PPTase inh inconclusive, JMJD2A Tudor inh inconclusive, HP1b binding inh -37.2% and L3MBTL1 block -19.8%.
Cc1ccc2[nH]c(=O)c3cc(C(=O)N(C)c4ccc(Br)cc4)sc3c2c1 was read as G9a block 13.2%[59 µM], BAZ2B inh -3.7%, JMJD2A Tudor inh -0.4% and HP1b binding inh 49.2%.
`NS(=O)(=O)c1ccc(NC(=O)CSc2ncnc3ccccc23)cc1` gave G9a block -32.1%, BAZ2B inh 79.4µM*, Sfp PPTase inh 8.8%, JMJD2A Tudor inh -13.1%, HP1b binding inh 38.3% and L3MBTL1 block -4.0%.
`COc1ccc(-c2n[nH]c(=S)n2-c2ccc3c(c2)OCCO3)cc1` gave G9a block 1.78µM*, BAZ2B inh -33.3%, Sfp PPTase inh inconclusive, JMJD2A Tudor inh 3.16µM*, HP1b binding inh inconclusive and L3MBTL1 block 8.1%.
Screening CN(C(=S)Nc1ccc(Oc2ccccc2)cc1)c1ccc(O)cc1 returned G9a block 1.26µM*, BAZ2B inh inconclusive, Sfp PPTase inh 7.94µM*, JMJD2A Tudor inh 56.2µM*, HP1b binding inh 17.8µM* and L3MBTL1 block inconclusive.
Screening Cc1ccc2nc(N3C(=O)C(O)=C(C(=O)c4cc5ccccc5o4)C3c3cccs3)sc2c1 (stereo not given) returned G9a block 20.4%[59 µM], BAZ2B inh -6.5%, Sfp PPTase inh 39.8µM*, JMJD2A Tudor inh inconclusive, HP1b binding inh -12.1% and L3MBTL1 block -3.4%.
COc1ccc(C=Nc2cccc3c(=O)[nH][nH]c(=O)c23)c2ccccc12 was read as G9a block 50.1µM*, BAZ2B inh -30.6%, Sfp PPTase inh -8.5%, JMJD2A Tudor inh -26.1% and HP1b binding inh 13.0%.
For Cc1ccc2nc(N(CCCN(C)C)C(=O)c3ccc(S(=O)(=O)N4CCCCCC4)cc3)sc2c1 the results were G9a block -28.1%, BAZ2B inh inconclusive, Sfp PPTase inh -20.0%, JMJD2A Tudor inh inconclusive and HP1b binding inh -3.7%.
Cc1ccc(-c2nnn(CC(=O)N(Cc3cccs3)C(C(=O)NC(C)(C)C)c3ccco3)n2)o1 (stereo not given) was read as G9a block 17.8µM*, BAZ2B inh -12.4%, Sfp PPTase inh inconclusive, JMJD2A Tudor inh -19.8%, HP1b binding inh 23.8% and L3MBTL1 block 4.9%.
`CC1Cc2cc(/C(O)=C3/C(=O)C(=O)N(CCCn4ccnc4)C3c3ccc([N+](=O)[O-])cc3)ccc2O1` (stereo not given) gave JMJD2A Tudor inh inconclusive and HP1b binding inh -4.7%.
Cc1[nH]c(=O)[nH]c1CN1CCCCC1 was read as G9a block inconclusive, BAZ2B inh -4.4%, Sfp PPTase inh 8.4% and L3MBTL1 block -0.4%.
For CCc1ccc(NS(=O)(=O)c2cc(-c3cnc(C4CC4)o3)ccc2C)cc1 the results were G9a block -9.3%[59 µM], BAZ2B inh -22.6%, JMJD2A Tudor inh inconclusive and HP1b binding inh 41.7%.
Screening CC(C)c1ccc(OCC(O)CN2CCN(c3ccc(F)cc3)CC2)cc1 (stereo not given) returned G9a block 10µM*, BAZ2B inh -18.3%, JMJD2A Tudor inh 79.4µM* and HP1b binding inh 10.0%.
